Source: PubChem BioAssay (University of Kansas High Throughput Screening Laboratory)
Compounds with a hit are over-represented: about 3.6% of the library has one in this group of screens.
Pf apPOL inh = Pf-apPOL DNA polymerase inhibition; Recombinant Pf-apPOL, molecular beacon fluorescence, 1.5 h; inhibition, % at 10 µM; 210,000 compounds, 0.25% hits
mHTT CaM bind = disrupts binding of mutant huntingtin to calmodulin; P42858; 190,000 compounds, 3.6% hits; inhibition, % at 15 µM; AlphaScreen His-mHTT/GST-CaM binding, luminescence;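 note: 0% = both proteins with DMSO and 100% = one protein alone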
Numbers without * were called inactive. Cut-off read from the data, not from the text of the source: active = inhibition above about 50%; inactive = the rest.

CC1CCN(CCCNC(=O)c2cc3c(s2)CN(C2CC2)C3)CC1 was read as Pf apPOL inh -1 and mHTT CaM bind -9.
Screening O=C1c2cccnc2C(=O)N1Cc1ccc(Cl)cc1 returned Pf apPOL inh -5 and mHTT CaM bind 14.
For COc1cccc(CNC(=O)C2(C)CCCN(S(=O)(=O)c3cc(C)cc(C)c3)C2)c1 (stereo not drawn) the results were Pf apPOL inh 4 and mHTT CaM bind 8.
For Cn1c(Nc2cccc(Cl)c2)cc(=O)n(C)c1=O the results were Pf apPOL inh -5 and mHTT CaM bind -7.
For Cc1c(Cl)c([N+](=O)[O-])nn1CCCC(=O)N1CCN(c2ccccc2)CC1 the results were Pf apPOL inh 4 and mHTT CaM bind 0.
For COc1cc(C2C(C#N)=C(N)N(c3cccc([N+](=O)[O-])c3)C3=C2C(=O)CCC3)cc(OC)c1OC (stereo not drawn) the results were Pf apPOL inh 85* and mHTT CaM bind 1.
Screening CC(C)(Oc1ccc(Cl)cc1)C(=O)N1CC(c2nc(-c3ccccn3)no2)C1 returned Pf apPOL inh 5 and mHTT CaM bind 0.
`O=C(O)CCCCCN1C(=O)C(=Cc2ccc3c(c2)OCO3)SC1=S` gave Pf apPOL inh 14 and mHTT CaM bind 52*.
COc1ccc(N2CCN(c3ncc4c(n3)CCN(Cc3ccc(F)cc3)C4)CC2)cc1 was read as Pf apPOL inh -4 and mHTT CaM bind 57*.
CCc1ccc(C2C(C#N)=C(N)N(c3ccc(F)cc3)C3=C2C(=O)CCC3)s1 (stereo not drawn) was read as Pf apPOL inh -1 and mHTT CaM bind 27.
For CC(C)c1ccc(N2CC(C(=O)NCc3ccccn3)CC2=O)cc1 (stereo not drawn) the results were Pf apPOL inh -4 and mHTT CaM bind 9.
CC(C)n1c(=O)c(NCc2ccc(F)c(Cl)c2)nc2ccncc21 was read as Pf apPOL inh -16 and mHTT CaM bind 87*.
Screening COc1ccc(C(=O)N2CCc3nc(-c4ccc(F)cc4)ncc3C2)cc1F returned Pf apPOL inh 7 and mHTT CaM bind 5.
Screening Cc1ccccc1C(=O)Nc1c(C)nc2sccn2c1=O returned Pf apPOL inh 2 and mHTT CaM bind -5.
For OCCCn1c(-c2ccc(Br)cc2)csc1=Nc1ccccc1 the results were Pf apPOL inh 5 and mHTT CaM bind 59*.
For CCCCC(CC)C(=O)NCC1CCCO1 (stereo not drawn) the results were mHTT CaM bind -13.
O=C(O)[C@H]1CC=C[C@H]2CCN(Cc3ccc(Cl)c(Cl)c3)C(=O)[C@@H]12 was read as Pf apPOL inh -8 and mHTT CaM bind 35.
For COc1ccc(C2/C=C\CN(S(=O)(=O)c3ccc(-c4ccccc4)cc3)CC(=O)N2Cc2ccc(F)cc2)cc1 (stereo not drawn) the results were Pf apPOL inh -1 and mHTT CaM bind -3.
`CC1CCN(Cc2cc(Br)c(O)c3ncccc23)CC1` gave Pf apPOL inh -7 and mHTT CaM bind 100*.
`O=C(c1cc(F)c(F)cc1Cl)N1CCN(c2ccc([N+](=O)[O-])c(N3CCCCC3)c2)CC1` gave Pf apPOL inh -2 and mHTT CaM bind 5.
`O=C1C2C(C(=O)N1c1cccc(C(F)(F)F)c1)C1C=CC2C12CC2` (stereo not drawn) gave Pf apPOL inh 0 and mHTT CaM bind -2.
Screening CCn1cc2c3c(cccc31)CN(C(=O)COc1ccc(F)cc1)CC2 returned Pf apPOL inh -6 and mHTT CaM bind 74*.
For CC(C)C1C(=O)N(Cc2cn(CC3CCCCC3)nn2)CCS(=O)(=O)N1Cc1ccc(-c2ccc(F)nc2)cc1 (stereo not drawn) the results were Pf apPOL inh 0 and mHTT CaM bind 25.
`N#CC1=C(N)Oc2n[nH]c(-c3ccccn3)c2C1c1cccc(F)c1` (stereo not drawn) gave Pf apPOL inh 4 and mHTT CaM bind 15.
`COC(=O)c1ccccc1S(=O)(=O)N1CCC(c2noc(-c3ccc(F)cc3)n2)CC1` gave Pf apPOL inh -2 and mHTT CaM bind -9.
For O=C(C1CCN(c2nnc(-c3ccccc3)o2)CC1)N1CCC(Cc2ccccc2)CC1 the results were Pf apPOL inh -7 and mHTT CaM bind 70*.
For CC(C)(Oc1ccc(Cl)cc1)C(=O)NCCSc1c[nH]c2ccccc12 the results were Pf apPOL inh 3 and mHTT CaM bind 99*.
`O=C(c1cccc([N+](=O)[O-])c1)N1CCOCC1` gave Pf apPOL inh -5 and mHTT CaM bind 0.
COc1ccc(CCN2CC(=O)N3CCCC(C4=CC(=O)C=CC4=O)=C3C2=O)cc1OC was read as Pf apPOL inh 2 and mHTT CaM bind 21.
For CN(C)CCNC(=O)C1CCN(c2nc3ccccc3o2)CC1 the results were Pf apPOL inh -16 and mHTT CaM bind 1.
`COc1ccc(NC(=O)C2CCCN(c3nccc4sc(C)cc34)C2)cc1OC` (stereo not drawn) gave Pf apPOL inh -4 and mHTT CaM bind 71*.
Screening CCC(C)NC(=O)CSc1nc2n[nH]c(C)c2c(=N)n1-c1ccc(C)cc1 (stereo not drawn) returned Pf apPOL inh 2 and mHTT CaM bind 54*.
Cc1cc(CN2CCC(CNC(=O)C(=O)Nc3cccnc3)CC2)c(C)o1 was read as Pf apPOL inh -3 and mHTT CaM bind -2.
CC(=O)c1ccc(NC(=O)c2ccc3nc(-c4ccco4)c(-c4ccco4)nc3c2)cc1 was read as Pf apPOL inh -4 and mHTT CaM bind 100*.
For Cc1ccc(-n2c(SCC(=O)Nc3ccccc3F)nc3c(c2=O)SCC3)cc1 the results were Pf apPOL inh 1 and mHTT CaM bind 8.
Screening CCCC(C)C(=O)Nc1cc(Cl)ccc1Cl (stereo not drawn) returned Pf apPOL inh -6 and mHTT CaM bind -12.
For C#CCOc1ccc(/C=N\n2cnnc2N/N=C/c2ccc(OCC#C)c(OC)c2)cc1OC the results were mHTT CaM bind active.
`Cc1ccc2c(c1)/C(=C/c1nc3ccccc3c(=O)n1-c1ccccc1[N+](=O)[O-])C(=O)N2` gave Pf apPOL inh 2 and mHTT CaM bind 86*.
Screening O=C1/C(=C\c2ccc(O)cc2)C(N2CCOCC2)=NN1c1ccc([N+](=O)[O-])cc1 returned Pf apPOL inh 4 and mHTT CaM bind 84*.
For O=[N+]([O-])c1cc2c(cc1CNc1ccc3c(c1)CCC3)OCO2 the results were Pf apPOL inh -7 and mHTT CaM bind 81*.
Screening COc1ccc(C(=O)N2N=C(c3ccc(Br)cc3)CC2(O)C(F)(F)F)cc1 (stereo not drawn) returned Pf apPOL inh 2 and mHTT CaM bind 24.
For CC(=O)NCc1csc(C2CCCN(S(=O)(=O)c3ccccc3)C2)n1 (stereo not drawn) the results were Pf apPOL inh 2 and mHTT CaM bind 2.
Screening CN1C(=O)/C(=C\c2nc3ccccc3c(=O)[nH]2)c2ccccc21 returned Pf apPOL inh -1 and mHTT CaM bind -2.
For COc1ccccc1N1CCN(CC(O)COc2ccc(Cl)c(C)c2)CC1 (stereo not drawn) the results were Pf apPOL inh 2 and mHTT CaM bind 99*.
For CC1=NN(c2ccccc2)C(=O)/C1=C/C=C/c1ccccc1 the results were Pf apPOL inh -2 and mHTT CaM bind 71*.
Screening COc1cc(OC)cc(-c2nc3ccc(C)cc3c(=O)o2)c1 returned Pf apPOL inh -4 and mHTT CaM bind 1.
Screening Cc1ccccc1Cc1c(C)nc2c(C(=O)NCCc3ccccc3)cnn2c1C returned Pf apPOL inh -5 and mHTT CaM bind 51*.
Screening Cc1ccccc1C1=N/C(=C\c2ccccc2F)C(=O)O1 returned Pf apPOL inh 0 and mHTT CaM bind 0.
Screening CCC(C)NS(=O)(=O)c1ccc2[nH]c3c(c2c1)CCCC3 (stereo not drawn) returned Pf apPOL inh -2 and mHTT CaM bind 27.
